# From PubChem
# AmpC inh det: blocks E. coli AmpC beta-lactamase in presence of detergent; hit rate 0.09% among 71,000; purified AmpC, nitrocefin hydrolysis with detergent; AID 584; Potency, µM (highest dose often 28.7 µM), for the others: top-dose activity change, negative = inhibition; P00811; active = well fitted curve in the direction sought with a large enough effect; inconclusive = small, poorly fitted or top-dose-only effect; also: % is scaled to controls: 0 for no effect and ±100 for the full control effect
# Target sequence (P00811 whole entry, looked up): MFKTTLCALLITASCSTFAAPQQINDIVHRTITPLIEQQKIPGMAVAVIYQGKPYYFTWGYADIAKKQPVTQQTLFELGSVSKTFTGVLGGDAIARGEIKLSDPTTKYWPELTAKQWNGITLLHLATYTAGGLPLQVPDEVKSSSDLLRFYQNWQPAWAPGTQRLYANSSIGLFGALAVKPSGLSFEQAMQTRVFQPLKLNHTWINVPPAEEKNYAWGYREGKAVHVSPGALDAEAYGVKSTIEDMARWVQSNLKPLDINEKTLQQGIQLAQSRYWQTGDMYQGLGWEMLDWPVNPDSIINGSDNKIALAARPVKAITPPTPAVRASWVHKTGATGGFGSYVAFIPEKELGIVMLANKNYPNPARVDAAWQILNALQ
#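 E. coli AmpC (5.3 nM) in 20 mM phosphate pH 7.0 with 0.01% Triton X-100, preincubated 15 min RT with compound; nitrocefin (2 uL of 800 uM stock) hydrolysis followed by 480 nm absorbance every 20 s over 4 min.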
# Anthrax LT inh: inhibitors of anthrax lethal toxin internalization; Cells, anthrax lethal toxin internalization, FRET ratio (460/530); Potency, µM (highest dose often 40 µM), without a hit: at the highest dose activity change, negative = inhibition, most hits filed as inhibitors; hit rate 0.67% among 70,000; AID 912; also: % is scaled to controls: 0 for no effect and ±100 for the full control effect; nearly all actives have a fitted effect of over 50% in size
# AmpC inh no det: inhibitors of E. coli AmpC beta-lactamase without detergent | P00811 | AmpC nitrocefin hydrolysis, absorbance 480 nm, no detergent | Potency, µM (series often up to 28.7 µM), for the others: at the highest dose activity change, negative = inhibition | hit rate 1.8% among 71,000 | AID 585; also: % of control where 0% means no effect
#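 AmpC in 20 mM phosphate buffer pH 7.0 was preincubated 15 min at room temperature with compounds. Nitrocefin (800 uM stock) was then added and hydrolysis followed at 480 nm every 20 s for 4 min.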
# Prx2 Sm inh: Schistosoma mansoni Prx2 inhibition. AID 448. S. mansoni Prx2 activity coupled to TGR/GSH (TGR is thioredoxin glutathione reductase), NADPH fluorescence loss, qHTS. hit rate 0.07% among 65,000. Potency, µM
#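 Coupled assay in which S. mansoni TGR passes NADPH reducing equivalents via glutathione to Prx2, which reduces H2O2. Compounds were preincubated 15 min at room temperature with 25 nM TGR/50 nM Prx2 mix. Kinetic NADPH fluorescence loss (ex 365/em 450 nm) was monitored.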
# * hit, by the source's call; ? = inconclusive; · = no result given; ! = not confirmed by another sample; [ ] = another dose, or the depositor's remark. Shown are actives, neighbours in structure and some others; about 2.6% of the full set was active somewhere. Unless noted, calls follow the shape of the full dose curve. Potency is read from the fitted curve at half-maximal effect.
SMILES,AmpC inh det,Anthrax LT inh,AmpC inh no det,Prx2 Sm inh
CO[C@@H]1CC=C2CCN3CCC4=C(CC(=O)OC4)[C@]23C1,-1%,3%,-8%,>57
CCCCOc1ccc(-c2c(C#N)c(N)nc(SCC(N)=O)c2C#N)cc1,6%,?,20µM*[single pt active],>57
CCCCOc1ccc(S(=O)(=O)n2c(C)nc3ccccc32)cc1,1%,?,43%,>57
CN(C)CCCN1C(=O)CSC1c1ccccc1 (configuration not stated),11%,-12%,3.2µM*[single pt active],>57
O=C(O)C[C@H]1OCC=C2CN3CC[C@]45c6ccccc6N[C@@H]4[C@H]1[C@H]2C[C@H]35,0%[5.75 µM],1%[8 µM],4%[5.75 µM],>57
CN1CCN(C(=O)C(Cc2ccccc2)NS(=O)(=O)c2ccc3c(c2)CCC(=O)N3)CC1 (configuration not stated),7%,3%,4µM*[single pt active],>57
CCN(CC)[C@@H](C)CN1c2ccccc2Sc2ccccc21,-1%[12.8 µM],-15%[3.58 µM],-1%[12.8 µM],>57
Cc1ccc(Cn2ccc(NC(=O)c3cc(CC(C)C)on3)n2)cc1,8%,?,4µM*[single pt active],>57
Nc1c[n+](N2CCOCC2)no1,-4%,?,-9%,>57
CC[C@]1(O)C[C@H]2CN(CCc3c([nH]c4ccccc34)[C@](C(=O)OC)(c3cc4c(cc3OC)N(C=O)[C@H]3[C@@](O)(C(=O)OC)[C@H](OC(C)=O)[C@@]5(CC)C=CCN6CC[C@]43[C@H]65)C2)C1,-1%,?,161%,>26
Cc1cc(C(=O)CSc2nc3ccccc3[nH]2)c(C)n1C,-3%,-8%,-2%,>57
Cc1noc(C)c1S(=O)(=O)N(CC(=O)Nc1ccc2c(c1)OCO2)c1ccc(C(C)C)cc1,4%,?,-1%,>57
O=c1cc(-c2cccc(O)c2)oc2c(O)c(O)ccc12,-8%,?,?,>57
COc1cccc(-c2ccc3ncnc(N4CCOCC4)c3c2)c1,10µM*,-30%,?,>57
Cc1ccc(NC(=O)CSC(N)=O)cc1Cl,25%,15%,13µM*,>57
CC(C)=CCC/C(C)=C/CO/N=C1/C[C@@H](O)[C@@H](O)[C@@H]2[C@H]3C(=O)N(c4ccc(F)cc4F)C(=O)[C@@H]3CC[C@@H]12,·,-4%[8 µM],·,·
CCCCCCCCCCCCC/C=C\[C@@H](O)[C@H](CO)NC(C)=O,-9%,16µM*,81%,>57
Cc1cc(NC(=O)c2cccc(COc3ccc(Br)cc3)c2)no1,29%,?,4µM*[single pt active],>57
O=C(O)c1ccccc1/C=N\N=C1c2ccccc2-c2ccccc21,-3%[5.75 µM],?,-13%[5.75 µM],>57
COc1ccc(C(c2c(O)ccc3ccccc23)N2CCOCC2)c(OC)c1 (configuration not stated),12%,6.3µM*,77%,>57
FC(F)(F)c1ccc(Cl)cc1,3%,-9%,-5%,·
COc1ccc(N2CCN(CCCNC(=O)C3CCCN(S(=O)(=O)c4cnc[nH]4)C3)CC2)cc1 (configuration not stated),12%,?,4µM*[single pt active],>57
O=C(NCc1ccc2c(c1)OCO2)Oc1ccccc1,13%,-8%,4µM*[single pt active],>57
CCCCN(CC)CCCNC(=O)c1cc2c(=O)n(C)c3ccccc3c2n1C,14%,4µM*,21%,>57
O=C(O)c1cc2c(cc1S(=O)(=O)O)[C@H]1[C@@H]([C@H]3[C@H]2[C@@]2(Cl)C(Cl)=C(Cl)[C@]3(Cl)C2(Cl)Cl)[C@]2(Cl)C(Cl)=C(Cl)[C@@]1(Cl)C2(Cl)Cl,-6%[5.75 µM],-10%[8 µM],11%[5.75 µM],>57
SMILES,AmpC inh det,Anthrax LT inh,AmpC inh no det,Prx2 Sm inh
CCOC(=O)c1cnc2c(C#N)c(C)nn2c1-c1ccccc1,10%,-10%,4µM*[single pt active],·
CCOC(=O)C(C)Sc1nnc(Cc2cc(=O)[nH]c(=O)[nH]2)n1-c1ccc(OCC)cc1 (configuration not stated),11%,1%,4µM*[single pt active],>57
N=c1n(CCO)c2ccccc2n1CCOc1ccc(Cl)cc1Cl,10%,?,4µM*[single pt active],>57
CCCCNC(=O)c1ccc2nc(-c3ccco3)c(-c3ccco3)nc2c1,8%,-8%,4µM*[single pt active],>57
Cc1ccc([N+](=O)[O-])cc1C,9%,0%,1%,·
O=C(C[C@@H]1C=Cc2ccccc2N1C(=O)c1ccccc1)c1ccccc1,-2%[5.75 µM],-10%[8 µM],-5%[5.75 µM],>57
COc1ccc2c(c1)CCC1C2CC[C@]2(C)[C@H](NCCCCCCN3C(=O)C=CC3=O)CC[C@@H]12 (some centres not stated),-6%,3%,0%,>57
CCC/C=C(\CCC)C(NS(=O)(=O)c1ccc(C(F)(F)F)cc1)c1ccc(C(=O)OC)cc1 (configuration not stated),10%,-6%,13µM*,>57
CC(C)(C)C(=O)CP(=O)(O)O,-4%[5.75 µM],2%[8 µM],3%[5.75 µM],>57
COc1cccc(C(c2nnnn2CCc2ccccc2)N2CCN(c3ccccc3)CC2)c1OC (configuration not stated),0%,?,54%,>57
Cc1cccc(C2CC(c3ccc(F)cc3)Nc3nc(N)nn32)c1 (configuration not stated),11%,8%,4µM*[single pt active],>57
COC(=O)c1sc2nc(-c3ccco3)ccc2c1N,-4%,3%,-10%,>57
COC(=O)c1ccc(CSc2nc3scc(-c4cccs4)c3c(=O)[nH]2)o1,-5%,-2%,13µM*,>57
N#Cc1cc2ccccc2nc1SCC(=O)Nc1ccc(S(=O)(=O)N2CCCC2)cc1,14%,-5%,5µM*,>57
O=C1c2ccccc2-c2ccc(N(Cc3ccc(Br)cc3)Cc3ccc(Br)cc3)cc21,-3%[5.75 µM],?,-9%[5.75 µM],>57
CCOc1ccc(-n2c(Cc3cc(=O)[nH]c(=O)[nH]3)nnc2SCC)cc1,15%,-9%,3%,>57
O=C1CCc2cc(S(=O)(=O)NC(Cc3ccccc3)C(=O)NCC3CCCO3)ccc2N1 (configuration not stated),13%,4%,4µM*[single pt active],>57
CCOC(=O)C1CCN(CCC(=O)Nc2cccc(Cl)c2)CC1,1%,10µM*,-10%,>57
Oc1c(Cl)c(Cl)c(Cl)c(Cl)c1Cl,7%,20µM*,1%,·
CC(C)c1ccc2oc(-c3cc(N)ccc3O)nc2c1,-2%,13µM*,-7%,·
CCOC(=O)N1CCC(Nc2c(NCCCN(C)Cc3ccccc3)c(=O)c2=O)CC1,15%,6%,4µM*[single pt active],>57
C[C@@H]1O[C@H]1P(=O)(O)O,18%,8%,1%,>57
CN(C)c1ccc(C(=O)OCC(=O)c2cccs2)cc1,10%,-14%,-2%,>57
CCOC(=O)N1CCC(NC(=O)c2cc3c(=O)n(C)c4ccccc4c3n2C)CC1,14%,?,158%,>57
Cn1c(Cn2c(=O)sc3ccccc32)nnc1SCC(=O)N1CCCc2ccccc21,13%,-9%,4µM*[single pt active],>57
CC(=O)O[C@H]1C2=C(C(=O)[C@H]3O[C@@H]31)[C@@H]1[C@@H]3[C@@H](C)OC=C4[C@H](O)[C@H]5O[C@@H]5C(=O)[C@]43C2O[C@H]1C,·,7%[8 µM],·,·
Cc1nonc1NC(=O)CSc1nc2cc(Cl)ccc2c2c1CCCC2,-4%,-20%,13µM*,>57
O=C(NC1CCN(Cc2ccccc2)CC1)C1COc2ccccc2O1 (configuration not stated),-3%,-4%,-2%,>57
